Measurements taken from publication PMC5540273 (PLoS ONE, 2017).

System: CDK4-cyclinD3
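Note: kd values determined as follow-up on hits from a single-replicate KINOMEscan panel screen.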

Row | SMILES | Kd [µM]
1 | CC(=O)c1c(C)c2cnc(Nc3ccn(C)n3)nc2n(C2CCCC2)c1=O | 0.0099
2 | CC(=O)c1c(C)c2cnc(Nc3ccc(N4CCNCC4)cn3)nc2n(C2CCCC2)c1=O | 0.00062
3 | CCc1ccc(-c2ccc3c(c2)-c2n[nH]cc2S(=O)(=O)N3C)cc1 | > 10

System: CDK4

Row | SMILES | Kd [µM]
4 | CNc1nc(-c2ccc3c(N)n[nH]c3c2)cc(N2C[C@@H](C(=O)NC3CCCCC3)OC[C@H]2C)n1 [GSK2375584] | > 10
5 | O=C1NC(=O)C(c2ccc(Cl)cc2)=C1Nc1cccc(Cl)c1 [SB-317651] | > 10
6 | COc1nccc(-c2c(-c3ccc(F)cc3)ncn2CCCN2CCOCC2)n1 [SB-282852] | > 10
7 | O=C(Nc1n[nH]c2cc(-c3ccsc3)ccc12)C1CC1 [SB-732932] | > 10

System: CDKL1

Row | SMILES | Kd [µM]
8 | Cn1cnc2c(N)ncnc21 [SKF-97623] | > 10
9 | COc1ccc(Nc2nccc(N3CCC(NC(=O)C(C)c4ccc(Cl)cc4)C3)n2)cc1 (stereo not drawn) [GSK1379735] | > 10
10 | NS(=O)(=O)c1cccc(N/C=C2\C(=O)Nc3ccc(S(=O)(=O)Cc4c(Cl)cccc4Cl)cc32)c1 [GSK398099] | > 10
11 | Cc1ccc(NC(=O)Nc2ccc(Cl)c(C(F)(F)F)c2)cc1-c1ccc(C(=O)Nc2ccncc2)cc1 [GSK1398470] | > 10
12 | Cn1cncc1C(=O)NC1CCN(c2ccnc(Nc3ccc(F)cc3)n2)C1 (stereo not drawn) [GSK1379717] | > 10
13 | Cn1cncc1-c1cc2c(Nc3ccc(OCc4ccccc4)cc3)ncnc2cn1 [GW281179] | > 10
14 | Cc1c(Cn2c(C)c(C)n3c(=O)cc(N4CCOCC4)nc23)cccc1C(F)(F)F [GSK2328680] | > 10
15 | CNC(=O)c1ccc(C)c(-n2c(C)cc(OCc3ccc(F)cc3F)c(Br)c2=O)c1 | > 10

System: CDKL2

Row | SMILES | Kd [µM]
16 | COC(=O)c1cccc(NC(=O)NC2CCN(c3ccnc(Nc4ccc(F)cc4)n3)C2)c1 (stereo not drawn) [GSK1379725] | 0.68
17 | O=C(Nc1n[nH]c2nc(-c3cccs3)c(Br)cc12)C1CCCC1 [SB-743341] | 0.33
18 | O=C(Nc1n[nH]c2cc(-c3ccsc3)ccc12)C1CC1 [SB-732932] | 0.1
